A short description of assay [1]: NCI Yeast Anticancer Drug Screen. Data for the rad50 strain (AID 155).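 Further: 0% = growth of vehicle-only cultures of the same strain.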 The conditions noted are these: S. cerevisiae rad50 strain growth inhibition; at 50.0 µM; hits give high values. In a few lines:
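Relative growth inhibition (compound vs vehicle) was measured in yeast with a defined repair-gene alteration.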

The nature of assay [2]: NCI Yeast Anticancer Drug Screen. Data for the mec2-1 strain (AID 157). The conditions noted are these: S. cerevisiae mec2-1 strain, at 50.0 µM, hits give high values. In a few lines:
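mec2-1 yeast strain, carrying an alteration in DNA damage repair or cell cycle control, was exposed to compounds; growth inhibition was measured relative to vehicle-treated controls.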

Assay [3] can be described thus: NCI Yeast Anticancer Drug Screen. Data for the sgs1 mgt1 strain (AID 161).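 Further: 0% = growth of cultures given vehicle only.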 The conditions noted are these: S. cerevisiae sgs1 mgt1 strain, at 50.0 µM, hits give high values. An outline of the steps: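 Percent growth inhibition was derived by comparing compound-exposed mutant yeast with vehicle-exposed cultures. The strain carries alterations in DNA damage repair.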

Assay [4] can be described thus: NCI Yeast Anticancer Drug Screen. Data for the cln2 rad14 strain (AID 165).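 Further: 0% = growth equal to vehicle treated cultures.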 The conditions noted are these: S. cerevisiae cln2 rad14 strain, at 50.0 µM, hits give high values. In a few lines: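 Yeast carrying cln2 and rad14 alterations (cell cycle control and DNA damage repair) were exposed to compounds. Growth inhibition was measured against vehicle-treated controls.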

Assay [5] in a line: NCI Yeast Anticancer Drug Screen. Data for the bub3 strain (AID 167). The conditions noted are these: S. cerevisiae bub3 mutant strain, at 50.0 µM, hits give high values. In a few lines: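 Screening used yeast with an engineered genetic alteration affecting cell cycle control. Compound-exposed cultures were compared with vehicle cultures, and reduced growth was taken as inhibition.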

The nature of assay [6]: NCI Yeast Anticancer Drug Screen. Data for the mlh1 rad18 strain (AID 175). To be noted: S. cerevisiae mlh1 rad18 strain growth inhibition; at 50.0 µM; hits give high values. An outline of the steps: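 Growth inhibition of the yeast strain was measured after compound exposure and expressed relative to vehicle-treated controls. The strain carries defined defects in DNA damage repair.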

About 79,000 compounds went through this panel and 15% of them were active in at least one assay; those are over-represented in the sample as a whole. Values without a mark were called inactive. Calls of active or inactive are those of the source. No stated cut-off is given here; in the data, active means growth inhibition above about 70%; inactive means the rest. Where a SMILES comes first, the peptide text is derived from it. [ ]: non-standard residue; d: D form. The star is where a group is joined. ξ: configuration not given here. ξD = NC(CC(=O)O)C(=O)O; Boc = CC(C)(C)OC(=O)*; Aib = CC(C)(N)C(=O)O; OtBu = CC(C)(C)O*

In the case of `CCOc1ccccc1NC(=O)c1c(Br)c(Br)c(Br)c(Br)c1C(=O)O`, the growth inhibition was 5.6% in assay [1]; -16.8% in assay [2]; -1.8% in assay [3]; -4.15% in assay [4]; 6.05% in assay [5]; -17.6% in assay [6].

Consider `CC1Cc2cc(O)ccc2C2[C@@H]1C1CC[C@H](O)[C@@]1(C)C[C@@H]2O[N+](=O)[O-]` (stereo partly specified), for which the growth inhibition is 18.5% in assay [1]; 19.7% in assay [2]; 55.8% in assay [3]; 47.3% in assay [4]; 60.9% in assay [5]; 83% (active) in assay [6].

For `CCOC(CN/C(=C/c1ccc2ccccc2[n+]1C)SC)OCC`, the growth inhibition is -10.8% in assay [1]; 9.15% in assay [2]; -8.4% in assay [3]; -12.1% in assay [4]; -32.8% in assay [5]; -8.2% in assay [6].

On to `NC(=Nc1ccc([N+](=O)[O-])cc1)c1ccccc1`, for which the growth inhibition was 6.95% in assay [1]; 1.6% in assay [2]; -4.05% in assay [3]; -11.9% in assay [4]; 8.3% in assay [5]; 9.65% in assay [6].

For `O=C(/C=C/c1ccc(Cl)cc1)c1ccncc1`, the growth inhibition in assay [1] is 33.5%; in assay [2] it was 0%; in assay [3], 11.6%; in assay [4], 18%; in assay [5], 16.1%; in assay [6], 33.9%.

Consider `O=NC1CC=CC1Cl` (stereo unspecified), for which the growth inhibition is 18.6% in assay [1]; 0.1% in assay [2]; 0.65% in assay [3]; 9.5% in assay [4]; -8.1% in assay [5]; 22.2% in assay [6].

Take `CCC1CCC(OC(=O)Nc2cccc3ccccc23)CC1` (stereo unspecified): the growth inhibition in assay [1] is 12.2%; in assay [2] it was -26.1%; in assay [3], -5.35%; in assay [4], 3.7%; in assay [5], 4.85%; in assay [6], -10.4%.

For `Cc1nc(Cc2ccc(O)c(O)c2)c(C)o1`, the growth inhibition is 6.7% in assay [1]; 13.9% in assay [2]; 3.95% in assay [3]; -17.2% in assay [4]; -18% in assay [5]; 8.2% in assay [6].

For `CC(=O)C1(SCCO)CCC2C3CCC4=CC(=O)CCC4(C)C3CCC21C` (stereo unspecified), the growth inhibition was 91.8% (active) in assay [1]; 69.8% in assay [2]; 97% (active) in assay [3]; -3.35% in assay [4]; 41.1% in assay [5]; 77.2% (active) in assay [6].

Turning to `CCOC(=O)c1cnc(=O)n(Cc2ccccc2)c1N`, the growth inhibition in assay [1] was -1.25%; in assay [2], 0.65%; in assay [3], 10.9%; in assay [4], 0.45%; in assay [5], 0.35%; in assay [6] it was -8.15%.

For `CCCCCCC(N)=O`, the growth inhibition is 8.1% in assay [1]; 2.1% in assay [2]; -4.05% in assay [3]; -26.9% in assay [4]; -6.45% in assay [5]; 9.75% in assay [6].

Regarding `COC1=C2CC(C)CC(OC)C(O)C(C)/C=C(\C)C(OC(N)=O)C(OC)/C=C\C=C(/C)C(=O)NC(=C(C=NC(C)(C)C)C1=O)C2=O` (stereo unspecified), the growth inhibition in assay [1] was 9.15%; in assay [2], 23.2%; in assay [3], 23.2%; in assay [4], 46.1%; in assay [5], 6.4%; in assay [6] it was 18.5%.

Turning to `COC(=O)C(C)(C)NC(=O)C(C)(C)NC(=O)C(CC(=O)OC(C)(C)C)NC(=O)OC(C)(C)C` (stereo unspecified) (Boc-[ξD](OtBu)-[Aib]-[Aib]-OMe), the growth inhibition is -29.3% in assay [1]; -16.1% in assay [2]; -21.1% in assay [3]; -7.4% in assay [4]; -18.4% in assay [5]; -28.7% in assay [6].

Regarding `O=C1CSC(c2cccc(Cl)c2)N1N1C(=O)CSC1c1cccc(Cl)c1` (stereo unspecified), the growth inhibition is 6.3% in assay [1]; 19.4% in assay [2]; -7.15% in assay [3]; -0.6% in assay [4]; 2.05% in assay [5]; 13.4% in assay [6].

Consider `Cc1nc(C(=O)O)ccc1O`, for which the growth inhibition in assay [1] was 3.05%; in assay [2], 16%; in assay [3], -1.05%; in assay [4], -3.2%; in assay [5], 0.45%; in assay [6], 4%.

With `Cc1ccc(S(=O)(=O)OC2C(OC(=O)c3ccccc3)OCC(O)C2O)cc1` (stereo unspecified), the growth inhibition is 23.6% in assay [1]; 2.45% in assay [2]; 6.1% in assay [3]; -11.8% in assay [4]; 6.5% in assay [5]; 3.35% in assay [6].

`O=C(O)c1ccccc1[N+](=O)[O-]`: the growth inhibition in assay [1] is -4.1%; in assay [2] it was 10.1%; in assay [3], -9.5%; in assay [4], 1.3%; in assay [5] it was -4.3%; in assay [6], 10.8%.

Consider `COc1cc2c(c3[nH]cc(C(=O)O)c(=O)c13)NC(=O)CS2`, for which the growth inhibition in assay [1] is -47.1%; in assay [2], -87.8%; in assay [3], -16.9%; in assay [4] it was -32.4%; in assay [5] it was -2.85%; in assay [6], -29.4%.

As for `O=C(O)c1ccccn1`, the growth inhibition in assay [1] was -37.6%; in assay [2], -3%; in assay [3], 33.8%; in assay [4] it was -6.1%; in assay [5] it was -3.85%; in assay [6], 30%.

In the case of `O=C(NNc1ccccc1)c1ccc(Cl)cc1Cl`, the growth inhibition in assay [1] is 3.5%; in assay [2], -9.4%; in assay [3] it was 50%; in assay [4], -0.05%; in assay [5] it was 50.4%; in assay [6] it was 34.9%.

For the compound `Cc1nc(-n2nc(-c3ccccc3)cc2-c2ccccc2)sc1C(/C=C/c1ccc([N+](=O)[O-])cc1)=N/NC(N)=S`, the growth inhibition is 18.6% in assay [1]; 7.15% in assay [2]; 12.7% in assay [3]; -18.3% in assay [4]; 44.4% in assay [5]; 33.7% in assay [6].

The values above are taken from PubChem BioAssay (NCI).
